This is one part of a sample in which hits are shown more often than they occur.
CHX counter: Cycloheximide Counterscreen for Small Molecule Inhibitors of Shiga Toxin; cell reporter, cycloheximide protein synthesis inhibition counterscreen; max response, %; AID 2314, 2010; actives 12% (n = 300,000); in the data active = max response mostly above about 13%, no sharp cut-off; inactive = mostly below about 14%; also: read at 38.3 µM for the half of the compounds with a filed dose; 0% is about no effect
Giardia FBPA inh: qHTS Assay for Inhibitors of Fructose-1,6-bisphosphate Aldolase from Giardia Lamblia. A8B2U2. purified Giardia FBPA. Potency, µM (top dose mostly 59.6 µM), for inactives: at the highest dose activity, negative = inhibition, actives largely listed as inhibitors. actives 0.71% (n = 290,000); also: potency is read from the fitted curve at half-maximal effect; % is scaled to controls: 0 for no effect and ±100 for the full control effect; nearly all actives have a fitted effect of over 55% in size
Target sequence (A8B2U2 whole entry, looked up): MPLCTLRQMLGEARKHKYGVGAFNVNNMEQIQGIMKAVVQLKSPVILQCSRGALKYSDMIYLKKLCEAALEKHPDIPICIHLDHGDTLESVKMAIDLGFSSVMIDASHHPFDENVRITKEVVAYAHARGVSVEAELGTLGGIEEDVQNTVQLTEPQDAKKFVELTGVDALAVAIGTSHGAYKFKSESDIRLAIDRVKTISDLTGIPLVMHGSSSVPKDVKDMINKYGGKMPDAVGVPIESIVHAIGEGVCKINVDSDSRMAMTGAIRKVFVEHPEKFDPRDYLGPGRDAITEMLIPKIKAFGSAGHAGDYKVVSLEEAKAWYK
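Giardia FBPA (40 nM reagent) was preincubated 10 min at RT with compound (up to 57.5 uM final), then substrate plus GAPDH/TPI/NAD/arsenate coupling system with diaphorase/resazurin was added; resorufin fluorescence (525/598 nm) was read after 20 min.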
TbPYK inhibitor: qHTS of Trypanosoma Brucei Inhibitors. pyruvate kinase (Trypanosoma brucei), Q57TT1. TbPYK enzyme, Kinase-Glo Plus ATP luminescence, 45 min. Potency, µM (series often up to 76.8 µM), for inactives: at the highest dose activity, negative = inhibition, actives largely listed as inhibitors. actives 0.12% (n = 410,000). AID 624173, 2012; also: potency is read from the fitted curve at half-maximal effect; % is scaled to controls: 0 for no effect and ±100 for the full control effect; nearly all actives have a fitted effect of over 50% in size
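Assay buffer: 50 mM TEA pH 7.2, 100 mM KCl, 10 mM MgCl2, 0.05% BSA, 0.01% Tween-20. Pyruvate kinase from T. brucei plus substrate met compound, then ADP (130 uM final). Luminescence was read post 45 min RT.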
Sm TGR inh: qHTS Assay for the Inhibitors of Schistosoma Mansoni Peroxiredoxins. Potency, µM (series often up to 114 µM), for inactives: top-dose activity change, negative = inhibition, most hits filed as inhibitors. actives 3% (n = 360,000). purified TGR, DTNB reduction, TNB absorbance 405 nm; also: potency is read from the fitted curve at half-maximal effect; % is scaled to controls: 0 for no effect and ±100 for the full control effect; nearly all actives have a fitted effect of over 60% in size
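TGR 20 nM + NADPH 100 uM (dispensed conc.), cpd preinc 15 min RT; start with NADPH (500 uM addition) then DTNB (15 mM addition). Kinetic TNB absorbance, 405 nm filter. Four-parameter Hill fit across titration.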
LmPK inhibitor: qHTS Assay for Inhibitors of Leishmania Mexicana Pyruvate Kinase (LmPK); Q27686; purified LmPK, Kinase-Glo ATP luminescence, 1 h; Potency, µM (titrated, usually from 57.5 µM), inactives show at the top dose activity change, negative = inhibition, usual class: inhibitors; actives 0.37% (n = 290,000); AID 1721, 2009; also: potency is read from the fitted curve at half-maximal effect; % is scaled to controls: 0 for no effect and ±100 for the full control effect
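qHTS format; LmPK 0.1 nM; substrates PEP 0.5 mM and ADP 0.1 mM. One-hour room-temperature incubation, then coupled luciferase luminescence; 0.5 nM enzyme wells mark activation.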
Shiga toxin inh: A qHTS for Small Molecule Inhibitors of Shiga Toxin. Vero cells, Shiga toxin protein synthesis inhibition reporter. inhibition, % at 38.7 µM. actives 9.2% (n = 290,000). AID 2315, 2010; in the data active = inhibition mostly above about 28%, no sharp cut-off; inactive = mostly below about 43%; also: 0% is about no effect
The depositor's hits bear a star; ? = inconclusive; nt = no result given; [ ] = remark or other dose. Unless noted, calls follow the shape of the dose curve; as a rule, active = well fitted curve in the direction sought with a large enough effect; inconclusive = small, poorly fitted or top-dose-only effect, or another doubt; inactive = no such curve, though single readings can be large; an effect the other way counts as inactive or inconclusive.

SMILES | CHX counter | Giardia FBPA inh | TbPYK inhibitor | Sm TGR inh | LmPK inhibitor | Shiga toxin inh
CSc1ccccc1OCc1cc(C(=O)N2CCC(Oc3cccnc3)CC2)no1 | 42* | 6% | nt | -1% | 3% | 95*
NC(=O)c1ccccc1NC(=O)Nc1cccc2ccccc12 | 36* | -3% | 2% | 5% | 1% | 15
Clc1ccc(-n2cc(COCc3ccccc3)nn2)cc1 | 24 | 1% | -3% | 0% | 0% | 57*
COc1ccc(N(C(=O)CCl)C(C(=O)NCCc2ccccc2)c2cccs2)cc1 (stereo not drawn) | 2 | -2% | -1% | 10µM* | 5% | -15
CCOc1ccccc1N1C(=O)CC(N(O)c2ccccc2)C1=O (stereo not drawn) | -5 | -3% | -16% | ? | 11% | -9
CC(=O)c1ccc(NC(=S)Nc2cccc(S(=O)(=O)Nc3c(C)n(C)n(-c4ccccc4)c3=O)c2)cc1 | 8 | -7% | -15% | 14µM* | 3% | 21
CC(=O)c1sc(-c2ccc(Cl)cc2)nc1C | 26* | 2% | 2% | 5% | -9% | 53*
O=C(OC(C(=O)NCc1ccco1)C(OC(=O)c1ccccc1)C(=O)NCc1ccco1)c1ccccc1 (stereo not drawn) | 17* | 1% | 4% | -34% | 4% | 66*
CN(C)c1ccc(NC(=O)c2ccc3nc[nH]c3c2)cc1 | 51* | 4% | -14% | 4% | 0% | 138*
CN(C)S(=O)(=O)c1ccc(SCC(=O)Nc2ccc3c(c2)OCCO3)nc1 | nt | nt | -2% | -7% | nt | nt
Cc1ccc(Cl)cc1-n1c(CCC(=O)O)ccc1-c1cccs1 | nt | nt | -12% | 40µM* | nt | nt
CC1CCN(C(=O)CCc2nnc(-c3ccccc3)o2)CC1 | 43* | 8% | 1% | 2% | -6% | 97*
COc1ccc(-c2csc(NC(=O)Cc3ccccc3F)n2)c(OC)c1 | 14* | nt | -2% | -13% | -2% | 38
O=c1ccc2[n+]([O-])c3ccc(O)cc3oc-2c1 | 4 | ? | -23% | 2.2µM* | ? | 31
CCOC(=O)N1CCN(C(=O)/C(=C/c2cccc3ccccc23)NC(=O)c2ccc(OC)cc2)CC1 | 17* | 3% | -5% | 4% | 2% | 11
COC(=O)[C@@]1(Cc2ccc(OC)cc2)[C@H]2c3cc(C(=O)N4CCCC4)n(CCc4c[nH]c5ccc(OC)cc45)c3C[C@H]2CN1C(=O)c1ccccc1 | nt | -13% | nt | nt | nt | nt
Nc1cc(-c2ccccc2)c[nH]c1=O | 4 | nt | nt | nt | nt | 25
COc1ccc(N2C(=O)CC(N3CCOCC3)C2=O)cc1 (stereo not drawn) | -2 | 0% | 0% | 25µM* | 1% | -3
O=C(NCC1CC1)Nc1cccc(Cl)c1 | 25* | 10% | 5% | 8% | -2% | 86*
COc1cccc(/C=N/NC(=S)Nc2cccc(S(=O)(=O)N(C)C)c2)c1 | 11 | 1% | -14% | 9% | 6% | 24
O=C(CCc1c[nH]c2ccccc12)NCc1ccncc1 | -6 | 11% | -2% | -29% | 0% | -4
Cc1cc(F)ccc1NCc1ccncc1 | -2 | -12% | -13% | 4%[11.4 µM] | 8% | -21
C[C@H](NC(=O)[C@@H]1CCC(=O)N1Cc1ccco1)c1ccccc1 | -1 | 5% | 1% | 50µM* | 2% | 2
CCOC(=O)C1CCCN(C(=O)CCc2nnc(-c3ccc(C(C)=O)s3)o2)C1 (stereo not drawn) | 63* | -4% | 5% | 16µM* | 5% | 109*
CC(C)C(=O)Nc1ccc2nc(SCC(=O)N3CCCC3)sc2c1 | nt | nt | 1% | 5% | nt | nt
SMILES | CHX counter | Giardia FBPA inh | TbPYK inhibitor | Sm TGR inh | LmPK inhibitor | Shiga toxin inh
C=CCN1C(=O)/C(=C\c2cccc(OC(=O)c3ccco3)c2)SC1=S | -1 | -1% | -2% | -18% | 1% | -6
N#Cc1ccc(NC(=O)Nc2ccc(Cl)cc2)cc1 | 38* | -6% | -2% | 6% | 1% | 61*
O=S(=O)(NCCc1csc(-c2ccc(F)cc2)n1)c1ccc(Cl)cc1 | nt | nt | 4% | 5% | nt | nt
COc1cc(CN2CCN(CCCc3ccccc3)C(CCO)C2)cc(OC)c1O (stereo not drawn) | -4 | ? | -15% | 20µM* | 2% | -6
Cc1ccc(NS(=O)(=O)c2ccc3[nH]c4c(c3c2)CCCCC4)cc1 | nt | nt | 2% | 11% | nt | nt
O=C(CCCOc1ccccc1)Nc1nccs1 | 10 | 11% | -1% | 2% | 4% | 31
O=C(/C=C/c1ccccc1Cl)Nc1ccc(Cl)cn1 | 23 | 15% | 3% | 1% | 13% | 48*
Cc1cc(C)c(C(=O)/C=C/C=C/c2ccccc2)c(=O)[nH]1 | 25* | -12% | -7% | ? | 0% | 52*
Cc1ccc(-n2nnnc2SCC(=O)N2CC(=O)Nc3ccccc32)cc1 | -4 | 1% | -4% | 45µM* | 4% | -26
Cc1nn(Cc2ccccc2)c(C)c1/C=N/NC(=O)c1ccncc1 | -2 | 3% | 1% | 15% | 7% | -3
CCOC(=O)c1cc(-c2ccccc2)sc1N | 37* | -8% | -19% | 0% | 2% | 59*
O=C1C=C(N2CCOCC2)c2ccccc2C1=O | -8 | ? | -6% | ? | -1% | nt
Nc1cc(Cl)ccc1N1CCCCCC1 | 12 | -27% | -1% | 6.3µM* | 6% | 13
NS(=O)(=O)c1ccc(N=NN2CCCCC2)cc1 | 52* | 2% | 6% | 5% | 0% | 56*
O=C1CC(Sc2ncccn2)C(=O)N1c1ccccc1 (stereo not drawn) | 1 | 2% | 2% | ? | 4% | -10
COc1ccc(N(Cc2nnc3n2CCCCC3)C(=O)Nc2ccc(Cl)cc2)cc1Cl | nt | nt | 0% | 8% | nt | nt
COc1ccccc1NS(=O)(=O)c1cn(C)c(C)n1 | nt | nt | 8% | 2% | nt | nt
CCC1=C2CC[C@H]3C(=O)N(c4ccccc4)C(=O)[C@H]3[C@H]2[C@@]2(Cc3ccccc3)C(=NCCc3c[nH]c4ccccc34)OC(=O)N2C1=O | nt | 0% | nt | nt | nt | nt
Cc1ccc(N2C(=O)SC(N(CC(=O)O)c3cccc(C)c3)C2=O)cc1 (stereo not drawn) | 44* | 6% | -1% | -19% | 4% | 98*

Screens: PubChem BioAssay, National Center for Advancing Translational Sciences (NCATS)
